Assay results from PubChem BioAssay (Tox21).
Values joined by “and” are separate entries in the source; they are usually repeats but may differ in a detail not shown here. Identical values can stand only once. Inconclusive results are not listed. A structure can be active in one record and inactive in another. Active and inactive are the calls of the source. Calls come from the whole dose curve.

Columns and labels:
[1] = target: Acetylcholinesterase (Homo sapiens) (UniProt P22303); assay: Acetylcholinesterase (AChE) small molecule antagonists: colormetric cell-based qHTS assay (AID 1347395); note: nearly all actives have a fitted effect of over 30% in size; note: potency is the fitted concentration of half-maximal effect
Sequence of Acetylcholinesterase (Homo sapiens) (P22303 whole entry, looked up): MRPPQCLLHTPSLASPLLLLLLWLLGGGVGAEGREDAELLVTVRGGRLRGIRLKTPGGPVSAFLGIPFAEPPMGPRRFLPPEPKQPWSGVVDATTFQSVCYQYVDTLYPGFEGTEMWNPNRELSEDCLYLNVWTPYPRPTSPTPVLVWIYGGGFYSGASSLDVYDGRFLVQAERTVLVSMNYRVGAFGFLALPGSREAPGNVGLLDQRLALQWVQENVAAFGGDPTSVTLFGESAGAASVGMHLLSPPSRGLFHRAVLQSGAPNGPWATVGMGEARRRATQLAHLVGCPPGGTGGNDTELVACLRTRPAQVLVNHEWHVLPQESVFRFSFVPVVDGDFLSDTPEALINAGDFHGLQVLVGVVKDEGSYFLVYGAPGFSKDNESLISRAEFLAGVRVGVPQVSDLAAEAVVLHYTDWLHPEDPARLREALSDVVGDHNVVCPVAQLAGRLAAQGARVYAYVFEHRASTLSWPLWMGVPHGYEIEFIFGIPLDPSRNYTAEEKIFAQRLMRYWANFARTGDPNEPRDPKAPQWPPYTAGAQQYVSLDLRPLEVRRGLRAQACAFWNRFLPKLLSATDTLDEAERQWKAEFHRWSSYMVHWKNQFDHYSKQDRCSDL
Summary of the method: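 In this cell-based qHTS, attached SH-SY5Y cells were treated with test chemicals for 30 min, after which acetylthiocholine hydrolysis was followed by DTNB colour development over 90 min at 37 C.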

[2] = target: Acetylcholinesterase (Homo sapiens) (UniProt P22303); assay: Acetylcholinesterase (AChE) small molecule antagonists: enzyme-based qHTS assay (AID 1347397); details: Potency: AChE enzyme activity inhibition; outcome: AChE enzyme activity inhibition; note: nearly all actives have a fitted effect of over 55% in size
Summary of the method: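 Recombinant human AChE (50 mU/mL) preincubated with compound 30 min at room temperature; acetylthiocholine plus DTNB then added, and thiocholine formation read colorimetrically after 10 min at room temperature. DMSO served as vehicle control.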

[3] = target: Acetylcholinesterase (Homo sapiens) (UniProt P22303); assay: Acetylcholinesterase (AChE) small molecule antagonists: fluorescence cell-based qHTS assay (AID 1347398); details: Potency: AChE activity; outcome: AChE activity; note: nearly all actives have a fitted effect of over 50% in size; note: potency is the fitted concentration of half-maximal effect
Summary of the method: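 SH-SY5Y cells (2000/well), attached overnight, incubated with compound 30 min at 37 C. Acetylthiocholine plus Thiolite Green then added for 40 min at room temperature. Thiocholine fluorescence (Ex/Em 490/520 nm) reports cellular AChE activity.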

[4] = target: Acetylcholinesterase (Homo sapiens) (UniProt P22303); assay: Acetylcholinesterase (AChE) small molecule antagonists: enzyme-based qHTS assay with human liver microsomes (AID 1347399); details: Potency: qHTS inhibition; outcome: qHTS inhibition; note: nearly all actives have a fitted effect of over 60% in size
Summary of the method: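 Recombinant human AChE (50 mU/mL in the enzyme mix) and human liver microsomes (0.25 mg/mL final) were preincubated with compound and NADPH (0.25 mg/mL final) for 30 min at 37 C. Acetylthiocholine/DTNB was then added; thiocholine was read colorimetrically after 10 min at room temperature.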
% is set by controls: 0 for no effect and ±100 for the full control effect.

O=C1c2ccccc2C(=O)N1CO
inactive: Potency [1] | Potency [2] | Potency [3] | Potency [4]

C[C@H]1C[C@@H](O)CC(C)(C)C1
inactive: Potency [1] | Potency [2] | Potency [3] | Potency [4]

O=C(c1ccc(O)cc1O)c1ccc(O)cc1O
inactive: Potency [1] | Potency [2] | Potency [3] | Potency [4]

Cc1cn([C@H]2C[C@H](F)[C@@H](CO)O2)c(=O)[nH]c1=O
inactive: Potency [1] | Potency [2] | Potency [3] | Potency [4]

Nc1[nH]c(=O)ncc1F
inactive: Potency [1] | Potency [2] | Potency [3] | Potency [4]

CC(=O)O[C@H]1CC[C@@]2(C)C(=CC[C@@H]3[C@@H]2CC[C@]2(C)C(C(C)=O)=CC[C@@H]32)C1
inactive: Potency [1] | Potency [2] | Potency [3] | Potency [4]

Cc1cccc(N)n1
inactive: Potency [1] | Potency [2] | Potency [3] | Potency [4]

Cc1nc2ccc(CN(C)c3ccc(C(=O)N[C@@H](CCC(=O)O)C(=O)O)s3)cc2c(=O)[nH]1
inactive: Potency [1] | Potency [2] | Potency [3] | Potency [4]

O=Cc1cccc([N+](=O)[O-])c1
inactive: Potency [1] | Potency [2] | Potency [3] | Potency [4]

O=C(c1ccc(O)cc1)c1ccc(O)cc1O
inactive: Potency [1] | Potency [2] | Potency [3] | Potency [4]

Nc1ccc(S(=O)(=O)Nc2ccnn2-c2ccccc2)cc1
inactive: activity, negative = inhibition [1] -0.528% [at 23.6 µM] | activity change, negative = inhibition [2] -0.415% [at 23.6 µM] | activity change, negative = inhibition [3] 5.71% [at 23.8 µM] | activity change, negative = inhibition [4] -0.674% [at 23.6 µM]

CCCCCC/C=C/C=O
inactive: Potency [1] | Potency [2] | Potency [3] | Potency [4]

Cc1ccc(C#N)cc1
inactive: Potency [1] | Potency [2] | Potency [3] | Potency [4]

C#CCN(C)CCCOc1ccc(Cl)cc1Cl
inactive: Potency [1] | Potency [2] | Potency [3] | Potency [4]

O=c1[nH]cnc2nc[nH]c12
inactive: Potency [1] | Potency [2] | Potency [3] | Potency [4]

COC(=O)Nc1nc2ccc(C(=O)c3cccs3)cc2[nH]1
inactive: Potency [1] | Potency [2] | Potency [3] | Potency [4]

CCCCCCCCCCCCCCCC(=O)O
inactive: Potency [1] | Potency [2] | Potency [3] | Potency [4]

CC(O)C(=O)O (stereo not given)
inactive: Potency [1] | Potency [2] | Potency [3] | Potency [4]

Fc1ccc(Br)cc1
inactive: Potency [1] | Potency [2] | Potency [3] | Potency [4]

CCCn1cnc2c1c(=O)n(CCCCC(C)=O)c(=O)n2C
inactive: Potency [1] | Potency [2] | Potency [3] | Potency [4]

NNC(=O)c1cccc(C(=O)NN)c1
inactive: Potency [1] | Potency [2] | Potency [3] | Potency [4]

CC1(C)[C@@H]2CC[C@@]1(C)[C@H](O)C2
inactive: Potency [1] | Potency [2] | Potency [3] | Potency [4]

CC(=O)CCc1ccccc1
inactive: Potency [1] | Potency [2] | Potency [3] | Potency [4]

CC(C)OC(=O)C(C)(C)Oc1ccc(C(=O)c2ccc(Cl)cc2)cc1
inactive: Potency [1] | Potency [2] | Potency [3] | Potency [4]

COc1nc(C)nc(NC(=O)NS(=O)(=O)c2ccccc2OCCCl)n1
inactive: Potency [1] | Potency [2] | Potency [3] | Potency [4]

COc1ccc(OC(F)(F)F)cc1CN[C@H]1CCCN[C@H]1c1ccccc1
inactive: Potency [1] | Potency [2] | Potency [3] | Potency [4]

C=C1CC/C=C(\C)CC[C@@H]2[C@@H]1CC2(C)C
inactive: Potency [1] | Potency [2] | Potency [3] | Potency [4]

Clc1ccc(Sc2cc(Cl)c(Cl)cc2Cl)cc1
inactive: Potency [1] | Potency [2] | Potency [3] | Potency [4]

C=C(C)C(=O)OCCOC(=O)CC(C)=O
inactive: Potency [1] | Potency [2] | Potency [3] | Potency [4]

CC(=O)c1sc(C)nc1C
inactive: Potency [1] | Potency [2] | Potency [3] | Potency [4]

O=C1c2cccc(O)c2C(=O)c2c(O)cc(CO)cc21
inactive: Potency [1] | Potency [2] | Potency [3] | Potency [4]

CCCCCCCCCCCC(=O)OCC(O)CO (stereo not given)
inactive: Potency [1] | Potency [2] | Potency [3] | Potency [4]

CCCCCCCCCC(=O)OC
34.9 µM (active) and inactive: Potency [3]
inactive: Potency [1] | Potency [2] | Potency [4]

O=C1OC2(c3ccc(O)cc3Oc3cc(O)ccc32)c2ccc(N=C=S)cc21
inactive: Potency [1] | Potency [2] | Potency [3] | Potency [4]

CC(C)=CCC[C@@](C)(O)[C@H]1CC=C(C)CC1
inactive: Potency [1] | Potency [2] | Potency [3] | Potency [4]

C1=C\CC/C=C\CC/1
inactive: Potency [1] | Potency [2] | Potency [3] | Potency [4]

CCCCC(CC)CCC(CC(C)C)OS(=O)(=O)O (stereo not given)
inactive: Potency [1] | Potency [2] | Potency [3] | Potency [4]

C/C=C(\C)C(=O)OC/C=C(\C)CCC=C(C)C
inactive: Potency [1] | Potency [2] | Potency [3] | Potency [4]

CCOC(=O)c1ccc(I)cc1
inactive: Potency [1] | Potency [2] | Potency [3] | Potency [4]

Cc1cc(NS(=O)(=O)c2ccc(N)cc2)nc(C)n1
inactive: Potency [1] | Potency [2] | Potency [3] | Potency [4]

CNC(=O)[C@H]1O[C@@H](n2cnc3c(NCc4cc(Cl)ccc4OCc4cc(C)no4)ncnc32)[C@H](O)[C@@H]1N
inactive: Potency [1] | Potency [2] | Potency [3] | Potency [4]

C#C[C@]1(O)CC[C@H]2[C@@H]3CCC4=Cc5oncc5C[C@]4(C)[C@H]3CC[C@@]21C
inactive: Potency [1] | Potency [2] | Potency [3] | Potency [4]

CNS(=O)(=O)Cc1ccc2[nH]cc(CCN(C)C)c2c1
inactive: Potency [1] | Potency [2] | Potency [3] | Potency [4]

O=C(O)c1cccc(Oc2ccccc2)c1
inactive: Potency [1] | Potency [2] | Potency [3] | Potency [4]

C1CN(SSN2CCOCC2)CCO1
inactive: Potency [1] | Potency [2] | Potency [3] | Potency [4]

Cc1cccc2sc(N)nc12
inactive: Potency [1] | Potency [2] | Potency [3] | Potency [4]

Nc1nc(N)nc(-c2ccccc2)n1
inactive: Potency [1] | Potency [2] | Potency [3] | Potency [4]

CC(O)C(CO)C(C)O (stereo not given)
inactive: Potency [1] | Potency [2] | Potency [3] | Potency [4]

O=[N+]([O-])c1ccccc1C(F)(F)F
inactive: Potency [1] | Potency [2] | Potency [3] | Potency [4]

CC1=CC(=O)CC(C)(C)C1
inactive: Potency [1] | Potency [2] | Potency [3] | Potency [4]

CC#C[C@]1(O)CC[C@H]2[C@@H]3CCC4=CC(=O)CCC4=C3[C@@H](c3ccc(N(C)C)cc3)C[C@@]21C
inactive: Potency [1] | Potency [2] | Potency [3] | Potency [4]

Nc1ncn([C@@H]2O[C@H](CO)[C@@H](O)[C@H]2O)c(=O)n1
inactive: Potency [1] | Potency [2] | Potency [3] | Potency [4]

Cc1oc(=O)oc1CN1CCN(c2cc3c(cc2F)c(=O)c(C(=O)O)c2n3C(C)S2)CC1 (stereo not given)
inactive: Potency [1] | Potency [2] | Potency [3] | Potency [4]

CC(C)(C)[C@@H](O)[C@@H](Cc1ccc(Cl)cc1)n1cncn1
inactive and 71 µM (active): Potency [1]
inactive: Potency [2] | Potency [3] | Potency [4]

Cc1cc2nc3c(=O)[nH]c(=O)nc-3n(C[C@H](O)[C@H](O)[C@H](O)CO)c2cc1C
active: Potency [1] 35.2 µM and 33 µM
inactive: Potency [2] | Potency [3] | Potency [4]

CC(C)(C)c1ccc(OC2CCCCC2O)cc1 (stereo not given)
inactive: Potency [1] | Potency [2] | Potency [3] | Potency [4]

CC(C)c1cccc(C(C)C)c1N
inactive: Potency [1] | Potency [2] | Potency [3] | Potency [4]

COc1ccc(CN(CCN(C)C)c2ccccn2)cc1
inactive: Potency [1] | Potency [2] | Potency [3] | Potency [4]

Cc1ccc2ccccc2n1
inactive: Potency [1] | Potency [2] | Potency [3] | Potency [4]

CC(C)C[C@H](NC(=O)[C@H](Cc1ccccc1)NC(=O)c1cnccn1)B(O)O
inactive: Potency [1] | Potency [2] | Potency [3] | Potency [4]
